According to PubChem BioAssay AID1159580 (chemical genetic matrix, 2015):
The whole screen tested about 5,500 compounds, of which about 2,000 (36%) were called active. Roughly 18% stayed inconclusive and do not appear here. No stated cut-off is given here; in the data, active means normalized growth mostly below about 0.91 (no sharp cut-off); inconclusive means no clear call, values can overlap the other calls; inactive means mostly above about 0.92. This is one part of the list.

Test: chemical genetic growth profiling, strain panel (AID 1159580);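 further: tested at 20 µM; growth read once vehicle control cultures reached saturation at 30 °C; 1 = growth at the plate median or of vehicle wells; lower values mean less growth of the strain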
Details: growth OD

Measured: normalized growth

CC(C)CCCC(C)[C@H]1CCC2C3CC=C4C[C@@H](O)CC[C@]4(C)C3CC[C@@]21C (some centres undefined)
inactive: S. cerevisiae deletion strains, locus YJR075W, strain HOC1, active compounds read low 1.02 | S. cerevisiae deletion strains, locus YKL009W, strain mrt4, active compounds read low 0.99 | S. cerevisiae deletion strains, locus YKL068W, active compounds read low 1 | S. cerevisiae deletion strains, locus YKL085W, strain MDH1 (second series), active compounds read low 0.999 | S. cerevisiae deletion strains, locus YKL085W, strain MDH1, active compounds read low 0.999 | S. cerevisiae deletion strains, locus YKL160W, strain elf1, active compounds read low 1.01 | S. cerevisiae deletion strains, locus YKL190W, strain CNB1, active compounds read low 1.01 | S. cerevisiae deletion strains, locus YKR001C, strain vps1, active compounds read low 0.985 | S. cerevisiae deletion strains, locus YKR026C, strain gcn3, active compounds read low 0.988 | S. cerevisiae deletion strains, locus YKR091W, strain srl3, active compounds read low 0.981 | S. cerevisiae deletion strains, locus YLL001W, strain dnm1, active compounds read low 1 | S. cerevisiae deletion strains, locus YLL026W, active compounds read low 0.993 | S. cerevisiae deletion strains, locus YLL041C, strain sdh2, active compounds read low 0.968 | S. cerevisiae deletion strains, locus YLR027C, strain aat2, active compounds read low 0.981 | S. cerevisiae deletion strains, locus YLR039C, strain RIC1, active compounds read low 1.02 | S. cerevisiae deletion strains, locus YLR058C, strain SHM2, active compounds read low 1.01 | S. cerevisiae deletion strains, locus YLR102C, strain apc9, active compounds read low 0.995 | S. cerevisiae deletion strains, locus YLR113W, strain HOG1, active compounds read low 1.04 | S. cerevisiae deletion strains, locus YLR221C, strain rsa3, active compounds read low 1.08 | S. cerevisiae deletion strains, locus YLR258W, strain gsy2, active compounds read low 1 | S. cerevisiae deletion strains, locus YLR262C, strain YPT6 (second series), active compounds read low 0.987 | S. cerevisiae deletion strains, locus YLR262C, strain YPT6, active compounds read low 1.02 | S. cerevisiae deletion strains, locus YLR268W, strain sec22, active compounds read low 0.963 | S. cerevisiae deletion strains, locus YLR320W, strain mms22, active compounds read low 1.01 | S. cerevisiae deletion strains, locus YLR330W, strain CHS5, active compounds read low 1.02 | S. cerevisiae deletion strains, locus YLR342W, strain FKS1 (second series), active compounds read low 1.02 | S. cerevisiae deletion strains, locus YLR342W, strain FKS1, active compounds read low 0.968 | S. cerevisiae deletion strains, locus YLR357W, strain rsc2, active compounds read low 0.983 | S. cerevisiae deletion strains, locus YLR370C, strain arc18, active compounds read low 0.974 | S. cerevisiae deletion strains, locus YLR371W, strain rom2, active compounds read low 0.988 | S. cerevisiae deletion strains, locus YLR384C, strain iki3, active compounds read low 0.97 | S. cerevisiae deletion strains, locus YLR418C, strain cdc73, active compounds read low 1 | S. cerevisiae deletion strains, locus YML016C, strain PPZ1, active compounds read low 1.01 | S. cerevisiae deletion strains, locus YML032C, strain rad52, active compounds read low 1 | S. cerevisiae deletion strains, locus YML120C, strain ndi1, active compounds read low 0.975 | S. cerevisiae deletion strains, locus YML124C, strain tub3, active compounds read low 0.999 | S. cerevisiae deletion strains, locus YMR058W, strain fet3, active compounds read low 0.972 | S. cerevisiae deletion strains, locus YMR078C, strain ctf18, active compounds read low 0.999 | S. cerevisiae deletion strains, locus YMR125W, strain sto1, active compounds read low 0.94 | S. cerevisiae deletion strains, locus YMR129W, active compounds read low 0.975 | S. cerevisiae deletion strains, locus YMR205C, strain PFK2, active compounds read low 1 | S. cerevisiae deletion strains, locus YMR223W, strain ubp8, active compounds read low 1.02 | S. cerevisiae deletion strains, locus YMR231W, strain pep5, active compounds read low 0.967 | S. cerevisiae deletion strains, locus YMR263W, strain SAP30, active compounds read low 1.02 | S. cerevisiae deletion strains, locus YMR307W, strain GAS1, active compounds read low 1.04 | S. cerevisiae deletion strains, locus YNL067W, strain RPL9B, active compounds read low 1 | S. cerevisiae deletion strains, locus YNL071W, strain lat1, active compounds read low 0.966 | S. cerevisiae deletion strains, locus YNL183C, strain NPR1, active compounds read low 0.962 | S. cerevisiae deletion strains, locus YNL209W, strain ssb2, active compounds read low 0.98 | S. cerevisiae deletion strains, locus YNL233W, strain BNI4, active compounds read low 1.02 | S. cerevisiae deletion strains, locus YNL248C, strain rpa49, active compounds read low 0.963 | S. cerevisiae deletion strains, locus YNL250W, strain rad50, active compounds read low 1.02 | S. cerevisiae deletion strains, locus YNL271C, strain bni1, active compounds read low 0.994 | S. cerevisiae deletion strains, locus YNL298W, strain CLA4, active compounds read low 0.995 | S. cerevisiae deletion strains, locus YNL307C, strain MCK1, active compounds read low 0.987 | S. cerevisiae deletion strains, locus YNL322C, strain KRE1 (second series), active compounds read low 0.964 | S. cerevisiae deletion strains, locus YNL322C, strain KRE1, active compounds read low 1.01 | S. cerevisiae deletion strains, locus YNR049C, strain mso1, active compounds read low 0.981 | S. cerevisiae deletion strains, locus YNR052C, strain pop2, active compounds read low 0.99 | S. cerevisiae deletion strains, locus YOL012C, strain htz1 0.694 | S. cerevisiae deletion strains, locus YOL147C, strain pex11, active compounds read low 0.99 | S. cerevisiae deletion strains, locus YOR001W, strain rrp6, active compounds read low 0.99 | S. cerevisiae deletion strains, locus YOR061W, strain CKA2, active compounds read low 1.01 | S. cerevisiae deletion strains, locus YOR069W, strain VPS5, active compounds read low 1.01 | S. cerevisiae deletion strains, locus YOR070C, strain gyp1, active compounds read low 1.07 | S. cerevisiae deletion strains, locus YOR080W, strain dia2, active compounds read low 0.991 | S. cerevisiae deletion strains, locus YOR083W, strain WHI5, active compounds read low 1.03 | S. cerevisiae deletion strains, locus YOR106W, strain vam3, active compounds read low 0.988 | S. cerevisiae deletion strains, locus YOR136W, strain idh2, active compounds read low 0.99 | S. cerevisiae deletion strains, locus YOR144C, strain elg1, active compounds read low 0.986 | S. cerevisiae deletion strains, locus YOR184W, strain ser1, active compounds read low 0.984 | S. cerevisiae deletion strains, locus YOR231W, strain MKK1, active compounds read low 1.03 | S. cerevisiae deletion strains, locus YOR265W, strain rbl2, active compounds read low 0.989 | S. cerevisiae deletion strains, locus YOR270C, strain vph1, active compounds read low 0.901 | S. cerevisiae deletion strains, locus YOR290C, strain snf2, active compounds read low 0.987 | S. cerevisiae deletion strains, locus YOR316C, strain cot1, active compounds read low 0.987 | S. cerevisiae deletion strains, locus YPL051W, strain arl3, active compounds read low 1.03 | S. cerevisiae deletion strains, locus YPL055C, strain LGE1, active compounds read low 1.03 | S. cerevisiae deletion strains, locus YPL078C, strain atp4, active compounds read low 0.98 | S. cerevisiae deletion strains, locus YPL106C, strain sse1, active compounds read low 0.999 | S. cerevisiae deletion strains, locus YPL240C, strain hsp82, active compounds read low 0.985 | S. cerevisiae deletion strains, locus YPL241C, strain CIN2, active compounds read low 1.01 | S. cerevisiae deletion strains, locus YPL256C, strain CLN2, active compounds read low 1.01 | S. cerevisiae deletion strains, locus YPR119W, strain clb2, active compounds read low 0.992 | S. cerevisiae deletion strains, locus YPR141C, strain kar3, active compounds read low 0.995 | S. cerevisiae deletion strains, locus YPR163C, strain tif3, active compounds read low 0.988 | S. cerevisiae deletion strains, locus YPR167C, strain met16, active compounds read low 0.995 | S. cerevisiae deletion strains, strain wtn01, active compounds read low 0.972 | S. cerevisiae strains, strain wild type, active compounds read low 1
